# System: DMPK
# Details: concentration: 1 μM, replicates: in singlicate; n = 1
# 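Further: KINOMEscan kinase panel screen.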
row,SMILES,%Inh
1,O=C(Nc1ccc2c(c1)OCO2)NC1CCN(c2ccnc(NCc3ccc(F)cc3)n2)CC1 [GSK1379859],0%
2,Nc1ncnc2c1ncn2-c1cccc(F)c1 [SKF-97560],0%
3,COc1ccc(-c2cc3c(C)nc(N)nc3n([C@H]3CC[C@H](O)CC3)c2=O)cn1,0%
4,COc1ccc(CNC(=O)NC2CCN(c3ccnc(Nc4ccc(F)cc4)n3)C2)cc1 (stereo not shown) [GSK1379706],0%
5,Nc1ncnc2c1ncn2-c1cccc2ccccc12 [SKF-97184],0%
6,COc1cccc(C2=C(N(C)c3ccccc3)C(=O)NC2=O)c1 [SB-334865],0%
7,Nc1nc(N)c2nc(-c3ccccc3)[nH]c2n1 [SKF-12778],25%
8,COc1cc2ncn(-c3cc(OCc4ccncc4Br)c(C(N)=O)s3)c2cc1OC [GW854278],3%
9,Nc1n[nH]c2nnc(-c3ccccc3)c(-c3ccccc3)c12 [GW554060],0%
10,Nc1nc(-c2ccccc2F)c(-c2ccnc3ccccc23)s1 [GW560459],0%
11,Nc1nccc2scc(-c3ccc4c(c3)CCN4C(=O)Cc3ccccc3)c12 [GSK2576924],0%
12,Cc1cccc(-c2cc(-c3c[nH]nc3-c3ccccn3)ccn2)c1 [GW679395],0%
13,Cc1ccc(-c2ccc3c(ccc4sc5c(c43)NC[C@@H](C)N=C5N(C)C)n2)cn1,0%
14,CCCNC(=O)Nc1ccc(Oc2ncnc3ccn(C)c23)cc1,0%
15,CCCC(=O)Nc1n[nH]c2ncc(-c3cccc4ccccc34)cc12 [SB-642057],0%
16,CCC(=O)c1c(-c2ccccc2)c2cc(Cl)ccc2c(=O)n1Cc1ccc(C(=O)O)cc1,0%
17,COc1cc2ncn(-c3cc(OCCCc4ccccc4)c(C(N)=O)s3)c2cc1OC [GSK205189],0%
18,Cc1cc(Nc2nc(-c3cccc(C)n3)nc3ccccc23)ccn1 [GW872411],0%
19,COc1ccc(-c2cc3c(C)nc(N)nc3n([C@H]3CC[C@H](OCCO)CC3)c2=O)cn1,8%
20,O=C(Nc1n[nH]c2nc(-c3ccccc3)c(Cl)cc12)C1CC1 [SB-734909],0%
21,COc1cc2ncn(-c3cc(OCc4ccc(S(C)(=O)=O)cc4)c(C(N)=O)s3)c2cc1OC [GW869979],0%
22,CN1C(=O)C(Nc2ccccc2)=C(c2ccccc2)C1=O [SB-300079],0%

# System: T1, DRAK1
# T1 construct: gene STK17A
# Details: concentration: 1 μM, replicates: in singlicate; n = 1
row,SMILES,%Inh
1,CCn1c(-c2ccoc2)nc2cnccc21 [SB-733887],0%
2,O=c1cc(N2CCOCC2)nc2n(Cc3ccc(F)c(Cl)c3)ccn12 [GSK2297099],0%
3,Cc1cccc(-c2nc(Nc3ccc4c(cnn4C)c3)c3ccccc3n2)n1 [GW876731],7%
4,Cl.NS(=O)(=O)c1cccc(Nc2cc(-c3ccc(F)cc3)n[nH]2)c1 [GW824645],0%
5,COc1cc(Nc2nccc(N3CCC(NC(=O)C4COc5ccccc5O4)C3)n2)cc(OC)c1OC (stereo not shown) [GSK1379761],0%
6,COC(=O)c1c(-c2ccccc2)c2cc(Br)ccc2c(=O)n1Cc1ccc(NC(=O)CCC(=O)O)cc1,0%
7,CN1C(=O)C(Nc2cc(Cl)c(O)c(Cl)c2)=C(c2ccc(Cl)cc2)C1=O [SB-404321],0%
8,CCC(=O)c1c(-c2ccccc2)c2cc(Cl)ccc2c(=O)n1Cc1cc(S(C)(=O)=O)n(CC(N)=O)n1,0%
9,Nc1ncnc2c1ncn2-c1ccc(Cl)cc1 [AH2635],17%
10,O=C(NCc1cccs1)c1cc(C(=O)c2c(Cl)cccc2Cl)c[nH]1 [GW823670],4%
11,CCn1c(-c2nonc2N)nc2ccccc21 [SB-693162/GW549034],9%
12,O=C(NCCNc1ccnc(Nc2ccc(F)cc2)n1)Nc1ccc2c(c1)OCO2 [GSK1379882],10%
13,COc1ccc(Nc2nccc(N3CCC(NS(=O)(=O)c4ccc(NC(C)=O)cc4)C3)n2)cc1 (stereo not shown) [GSK1379729],0%
14,COc1cc2nccc(Nc3cccc(Oc4ccccc4)c3)c2cc1OC.Cl [GW284543],2%
15,O=C(Nc1ccc2c(c1)OCO2)NC1CCN(c2ccnc(NCc3ccc(F)cc3)n2)CC1 [GSK1379859],6%
16,Nc1ncnc2c1ncn2-c1cccc(F)c1 [SKF-97560],20%
17,COc1ccc(-c2cc3c(C)nc(N)nc3n([C@H]3CC[C@H](O)CC3)c2=O)cn1,0%
18,COc1ccc(CNC(=O)NC2CCN(c3ccnc(Nc4ccc(F)cc4)n3)C2)cc1 (stereo not shown) [GSK1379706],6%

row,SMILES,%Inh
1,Nc1ncnc2c1ncn2-c1cccc2ccccc12 [SKF-97184],7%
2,COc1cccc(C2=C(N(C)c3ccccc3)C(=O)NC2=O)c1 [SB-334865],0%
3,Nc1nc(N)c2nc(-c3ccccc3)[nH]c2n1 [SKF-12778],8%
4,COc1cc2ncn(-c3cc(OCc4ccncc4Br)c(C(N)=O)s3)c2cc1OC [GW854278],4%
5,Nc1n[nH]c2nnc(-c3ccccc3)c(-c3ccccc3)c12 [GW554060],0%
6,Nc1nc(-c2ccccc2F)c(-c2ccnc3ccccc23)s1 [GW560459],0%
7,Nc1nccc2scc(-c3ccc4c(c3)CCN4C(=O)Cc3ccccc3)c12 [GSK2576924],1%
8,Cc1cccc(-c2cc(-c3c[nH]nc3-c3ccccn3)ccn2)c1 [GW679395],0%
9,Cc1ccc(-c2ccc3c(ccc4sc5c(c43)NC[C@@H](C)N=C5N(C)C)n2)cn1,0%
10,CCCNC(=O)Nc1ccc(Oc2ncnc3ccn(C)c23)cc1,0%
11,CCCC(=O)Nc1n[nH]c2ncc(-c3cccc4ccccc34)cc12 [SB-642057],0%
12,CCC(=O)c1c(-c2ccccc2)c2cc(Cl)ccc2c(=O)n1Cc1ccc(C(=O)O)cc1,0%
13,COc1cc2ncn(-c3cc(OCCCc4ccccc4)c(C(N)=O)s3)c2cc1OC [GSK205189],0%
14,Cc1cc(Nc2nc(-c3cccc(C)n3)nc3ccccc23)ccn1 [GW872411],0%
15,COc1ccc(-c2cc3c(C)nc(N)nc3n([C@H]3CC[C@H](OCCO)CC3)c2=O)cn1,16%
16,O=C(Nc1n[nH]c2nc(-c3ccccc3)c(Cl)cc12)C1CC1 [SB-734909],0%
17,COc1cc2ncn(-c3cc(OCc4ccc(S(C)(=O)=O)cc4)c(C(N)=O)s3)c2cc1OC [GW869979],0%
18,CN1C(=O)C(Nc2ccccc2)=C(c2ccccc2)C1=O [SB-300079],0%
